Hit rate of the full screen: of about 1,200 compounds, about 150 (12%) were called active.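 How the source made its calls: active means ratio at least 3 SD above the weak peptide control, stable starting fluorescence, no direct agonism earlier; inactive means the rest.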 A selection follows.
What follows are molecules tested against Mas-related G-protein coupled receptor member X1 (Homo sapiens) (UniProt Q96LB2) (assay: allosteric enhancers of human MrgX1 signaling – HEK293 cells, Fluo-4 calcium flux, confirmation (AID 602413;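 further: compound followed by low BAM8-22 agonist challenge near EC20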)). Conditions: MrgX1-HEK293, Fluo-4 calcium fluorescence, FDSS, at 10 µM; stronger effect = higher value.
Chain of Mas-related G-protein coupled receptor member X1 (Homo sapiens) (Q96LB2 whole entry, looked up): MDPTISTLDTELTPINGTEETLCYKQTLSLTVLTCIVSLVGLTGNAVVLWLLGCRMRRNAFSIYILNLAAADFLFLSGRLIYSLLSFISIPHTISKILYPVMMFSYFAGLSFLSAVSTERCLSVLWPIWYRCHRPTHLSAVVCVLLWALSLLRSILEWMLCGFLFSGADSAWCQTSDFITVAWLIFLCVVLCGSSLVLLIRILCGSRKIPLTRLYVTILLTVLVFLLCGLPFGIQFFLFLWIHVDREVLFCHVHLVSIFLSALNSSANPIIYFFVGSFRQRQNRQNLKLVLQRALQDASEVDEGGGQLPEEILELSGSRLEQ

Row | Structure (SMILES) | activation (ratio percentage)
1 | O=C(COC(=O)c1ccc(NS(=O)(=O)c2cccs2)cc1O)Nc1ccc(F)cc1 | inactive
2 | Cc1ccc2nc(Nc3ccccc3)cc(C)c2c1 | inactive
3 | O=C(c1cccc(S(=O)(=O)Nc2ccccc2Cl)c1)N1CCN(C(=O)c2ccco2)CC1 | inactive
4 | O=C(Nc1nc2c(F)cc(F)cc2s1)C1COc2ccccc2O1 (stereo unspecified) | inactive
5 | COc1cc(C(F)(F)F)nc2c(Br)c(C(C)(C)C)nn12 | inactive
6 | CCOC(=O)N1CCN(C(=O)COCc2cc(-c3ccc4c(c3)OCO4)on2)CC1 | inactive
7 | COc1ccc(OC)c(Nc2nc3ccccc3n3cnnc23)c1 | inactive
8 | COC(=O)c1c(NC(=O)CN(c2ccc(C)c(C)c2)S(C)(=O)=O)sc2c1CCCC2 | inactive
9 | Brc1ccccc1C1Nc2cccc3cccc(c23)N1 | inactive
10 | Cc1occc1C(=O)Nc1nnc(-c2ccncc2)s1 | inactive
11 | COC(=O)Cn1c(O)c(N=NC(=O)OC)c2ccccc21 | inactive
12 | Fc1cccc(Cl)c1COc1ccc(-c2nnco2)cc1 | inactive
13 | Cc1ccc(N/C(N)=N/c2nc(C(F)(F)F)cc(C(F)(F)F)n2)cc1 | inactive
14 | CC(=O)N1c2ccc(S(=O)(=O)N3CCCC(C(=O)Nc4cccc(Cl)c4)C3)cc2CC1C (stereo unspecified) | inactive
15 | COc1cccc(-c2cnc(OC(C)(C)C)nc2OC(C)(C)C)c1 | inactive
16 | Cc1ccc2c(c1)c1ncnc(N3CCc4ccccc4C3)c1n2C | inactive

Row | Structure (SMILES) | activation (ratio percentage)
17 | O=C(c1ccc(OC2CCN(C(=O)c3cccnc3)CC2)cc1)N1CCCCCC1 | inactive
18 | O=C(Oc1ccc(C(=S)N2CCOCC2)cc1)c1ccc(F)cc1 | inactive
19 | CCOc1ccc(C2=CC(c3ccccc3)n3ncnc3N2)cc1 (stereo unspecified) | inactive
20 | O=C1C(Cc2ccc(O)cc2)NC(=S)N1Cc1ccccc1 (stereo unspecified) | inactive
21 | Cc1c(C(=O)N2CCN(c3ccc(F)cc3)CC2)oc2c1C(=O)CCC2 | inactive
22 | COC(=O)Cc1cc(=O)n(-c2nc3ccccc3s2)[nH]1 | inactive
23 | CN1/C(=C\C=C2\N=C(c3ccc(F)cc3)OC2=O)C(C)(C)c2ccccc21 | inactive
24 | O=C(Nc1ccccc1N1CCOCC1)c1csc2c1CCCC2 | inactive
25 | CCC(C)Sc1nc(C)nc2c1c(=O)n(C)c(=O)n2C (stereo unspecified) | inactive
26 | CCN(c1cccc(C)c1)S(=O)(=O)c1ccc(-c2coc(C)n2)cc1 | inactive
27 | CC(C)CNc1ncnc2c1cnn2Cc1ccc(Cl)cc1 | inactive
28 | Cc1nn(C(=O)c2ccoc2C)c(N)c1-c1ccccc1 | inactive
29 | NC(=O)c1c(Nc2nc3c(F)cccc3s2)sc2c1CCCC2 | 15.4% (active)
30 | O=C(Nc1ccccc1N1CCCCC1)c1ccc2nccnc2c1 | 11.5% (active)
31 | Cc1cccc(Cn2cnc3c(N)c(C)c(C)cc32)c1 | inactive
